In PubChem BioAssay AID1745850 (National Center for Advancing Translational Sciences (NCATS), 2022):
The whole screen tested about 2,100 compounds, of which about 260 (12%) were called active. About 58% were inconclusive and are not listed. The list shows a part of the results. Unmarked numbers belong to inactive results. The call rests on the fitted dose curve; in most records, active means well fitted cell-killing curve with a large enough effect; inconclusive means small, poorly fitted or top-dose-only effect, or effect the other way; inactive means flat fitted curve, though single readings scatter.

Experiment: Viability Counterscreen for Confirmatory qHTS for Inhibitors of ATXN expression; further: nearly all actives have a fitted effect of over 50% in size
Settings: HEK-293 ATXN2-luc cells viability, CellTiter-Fluor, 24 h; activity change, negative = cytotoxicity: at the top concentration
Method in brief: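 Cells with an ATXN2-luciferase reporter were dosed in a dilution series for 24 h at 37 degrees C. Viability was read first with Gly-Phe-AFC at 25 uM final (fluorescence, ex 405/em 540), then SteadyGlo luminescence. Medium-only wells defined 100% inhibition.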
Potency means the concentration at half of the fitted maximal effect.

| SMILES | activity change, negative = cytotoxicity | Potency |
| --- | --- | --- |
| Cn1c(SCC(=O)N/N=C/c2ccc([N+](=O)[O-])s2)nnc1-c1ccccc1 |  | 22.4 µM (active) |
| Cc1cc(OCc2nc(N)nc(N)c2-c2ccc(Cl)c(Cl)c2)ccc1[N+](=O)[O-] | -12.4% |  |
| c1nc(CCO[C@H]2CCCCO2)cc2cc3c(cc12)OCO3 | -10.3% |  |
| COc1ccc([C@@]2(C(C)C)ON(c3ccccc3C(F)(F)F)C2=O)cc1 | -9.94% |  |
| O=[N+]([O-])c1ccc(O)c(/C=N\N=C2c3ccccc3-c3ccccc32)c1 |  | 12.6 µM (active) |
| CC1=NN(c2nc3ccccc3[nH]2)C(=O)C1Cc1ccccc1 (stereo not given) |  | 8.91 µM (active) |
| COc1ccc(-c2n(CC(=O)OC3CC(C)CCC3C(C)C)c3ccccc3[n+]2C)cc1 (stereo not given) |  | 10 µM (active) |
| Fc1ccc2[nH]c3c(N4CCSCC4)ncnc3c2c1 |  | 25.1 µM (active) |
| COC(=O)C1=C(C)N(Cc2ccccc2)C(=NCCc2cccnc2)N[C@H]1c1ccc(Br)cc1 |  | 22.4 µM (active) |
| COc1cccc(N2CCN(c3nc(-c4ccccc4C)cc(=O)[nH]3)CC2)c1 | -27.9% |  |
| O=C(NC(=S)N1CCN(c2ccc(F)cc2)CC1)c1cccs1 | -5.03% |  |
| COc1cc(/C=C2\COC/C(=C\c3cc(OC)c(OC)c(OC)c3)C2=O)cc(OC)c1OC |  | 1.78 µM (active) |
| COc1cc(OC)cc(-c2cc3nc(C)c(CCC(=O)NCc4ccccc4)c(C)n3n2)c1 | -17.9% [at 57.5 µM] |  |
| COc1nn(-c2ccccc2)c(=O)c(Cl)c1Cl |  | 2.82 µM (active) |
| CCOc1cc(/C=C(/C#N)c2nc3ccccc3[nH]2)ccc1Oc1ccc([N+](=O)[O-])cn1 | -26% [at 57.5 µM] |  |
| NC(=O)CC(NC(=O)Cc1ccc(Br)cc1)c1ccc(NC2CCCC2)c([N+](=O)[O-])c1 (stereo not given) | -17.4% |  |
| CC(C)(C)c1ccc(Oc2ccc(N)cn2)cc1 | -2.49% [at 57.5 µM] |  |
| COc1cc2c(C(=O)N3CCOCC3)c(CSc3ccccc3)n(C)c2cc1Br | -20.7% [at 57.5 µM] |  |
| CCN(CC)CCNc1ccnc2cc(Cl)ccc12 | -14% |  |
| CCN(CC)CCC(=O)Nc1cccc2c1C(=O)c1ccccc1C2=O |  | 3.16 µM (active) |
| CCCCOc1ccccc1NC(=O)Cn1c(-c2nonc2N)nc2ccccc21 |  | 11.2 µM (active) |
| COc1cnc(-c2ccccn2)nc1NC(C)C |  | 10 µM (active) |
| COc1ccc(-c2nnc(NC(=O)c3ccc(S(=O)(=O)N4COCC4(C)C)cc3)o2)cc1 | -23.2% |  |
| COc1cc(OC)c(OC)cc1/C=C1\CC(C)C/C(=C\c2cc(OC)c(OC)cc2OC)C1=O (stereo not given) |  | 17.8 µM (active) |
| CCCCOc1ccccc1NC(=O)c1scc2c1OCCO2 | -17.1% |  |

| SMILES | activity change, negative = cytotoxicity | Potency |
| --- | --- | --- |
| CSc1ncnc2c1ncn2CC(=O)C1CCC2C3CCC4=CC(=O)CCC4(C)C3CCC12C (stereo not given) |  | 17.8 µM (active) |
| O=C(CN1c2cccc3cccc(c23)S1(=O)=O)NCc1ccc(Cl)cc1 | 10.1% |  |
| Cc1csc2c(N3CCN(C(=O)Nc4ccc(Cl)c(Cl)c4)CC3)ncnc12 | -12.7% |  |
| c1ccc(COc2ncnc3c2ncn3CCCN2CCN(Cc3cccc4ccccc34)CC2)cc1 |  | 25.1 µM (active) |
| CCn1c(C)nc2cc(C(=O)N/N=C/c3cccc(OC)c3O)ccc21 | -17.1% |  |
| OC(c1ccc(Cl)cc1)c1ncc(-c2cccc(C(F)(F)F)c2)[nH]1 (stereo not given) | 2.6% |  |
| COc1cc(-c2ccc3sc(-c4ccsc4)c(C#CCO)c3c2)cc(OC)c1OC |  | 22.4 µM (active) |
| CNc1ccc(Br)cc(C(=O)/C=C/c2ccc3c(c2)OCO3)c1=O | -17.3% |  |
| CC(=O)Nc1ccc(NC2=Nc3ccccc3N3C2=Nc2c(c(C)nn2-c2ccccc2)C3c2ccccc2)cc1 (stereo not given) | 21.2% |  |
| Cc1ccc2nc(SCc3ccc([N+](=O)[O-])cc3)[nH]c2c1 | -12.6% |  |
| Cc1cccc(N2CCN(S(=O)(=O)c3ccc4c(c3)C(C)(C)C(=O)N4C)CC2)c1C | -12% [at 57.5 µM] |  |
| COc1cccc(CN2CCC2(C)C(=O)Nc2cccc3cccnc23)c1OC (stereo not given) | -28.3% |  |
| Cc1cc(Cl)ccc1OCCCC(=O)NNC(=O)c1ccccc1O | -10.4% |  |
| Cc1cccc(OCCCC(=O)Nc2nccs2)c1 | 1.34% |  |
| Cc1cnc(NC(=O)C2CC(=O)N(c3cccc(Cl)c3)C2)s1 (stereo not given) | -21% |  |
| COc1ccc(Cl)cc1NC(=O)Nc1cccc([N+](=O)[O-])c1C | -5.63% |  |
| CCCOc1ccc(C(=O)NC(=S)NNC(=O)c2c(-c3ccccc3)noc2C)cc1 | 1.64% |  |
| CCc1ccc(CNC(=O)C2CCN(c3nnc(C)c4c(C)n(-c5ccc(C)cc5)nc34)CC2)cc1 |  | 20 µM (active) |
| O=C(CSc1nc2ncc(Cl)cc2[nH]1)Nc1cccc(F)c1 | -14% [at 57.5 µM] |  |
| Cc1c(N=C2C=CC(=O)c3ccccc32)c(=O)n(-c2ccccc2)n1C |  | 28.2 µM (active) |
| CCN(CC)c1ccc(/C=N/NC(=O)CNC(=O)C2COc3ccccc3O2)c(O)c1 (stereo not given) | -22.3% |  |
| Cc1cccc(OCCn2cc(/C=N/NC(=O)c3ccncc3)c3ccccc32)c1 | -6.67% |  |
| O=C(Nc1ccc2c(c1)CCC2)C1CCN(c2c3c(nc4ncnn24)CCC3)CC1 | -26% [at 57.5 µM] |  |
| O=C(NC(c1ccc(Cl)cc1)c1cc(Cl)c2cccnc2c1O)c1cccnc1 (stereo not given) |  | 12.6 µM (active) |
| NS(=O)(=O)c1ccc(NC(=O)COC(=O)c2c3c(nc4ccccc24)/C(=C\c2ccc4c(c2)OCO4)CCC3)cc1 | -16.4% [at 57.5 µM] |  |
